MazF activator: activators of E. coli MazEF toxin-antitoxin RNase. P0AE70. FAM/BHQ RNA-DNA oligo cleavage fluorescence, 5 h. activation, % at 20 µM. hit rate 0.32% among 350,000; in the data active = activation above about 50%
Target sequence (P0AE70 whole entry, looked up): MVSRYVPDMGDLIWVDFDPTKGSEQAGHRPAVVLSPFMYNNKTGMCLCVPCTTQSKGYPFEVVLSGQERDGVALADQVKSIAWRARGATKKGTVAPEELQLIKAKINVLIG
SARS 3CLpro inh: SARS-CoV 3CLpro protease inhibition. P0C6X7. recombinant SARS-CoV 3CLpro, quenched FRET peptide cleavage. inhibition, % at 6 µM. hit rate 0.14% among 290,000. AID 1706; in the data active = inhibition above about 12%
SSB-PriA inh: blocks PriA binding to SSB C-terminal tail; AlphaScreen SSBct-PriA binding, biotinylated peptide; inhibition, % at 33 µM; hit rate 0.6% among 430,000; AID 1272365; in the data active = inhibition mostly above about 37%, no sharp cut-off; inactive = mostly below about 20%;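 note: plate controls were negative control peptide for no effect and reference peptide for full effect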
Yp Topo-I inh: blocks Yersinia pestis topoisomerase I activity; hit rate 0.064% among 360,000; activity, % at 10 µM; Y. pestis Topo-I cleavage product accumulation, plate reader; in the data active = activity above about 50%, passing the limit was not always enough
Numbers without * were called inactive; . = no result given; + = active, no number; ! = not confirmed by another sample. The list is not random: actives were taken first. Their share in the collection is about 0.9%.

SMILES	MazF activator	SARS 3CLpro inh	SSB-PriA inh	Yp Topo-I inh
Cc1cc(CNC(=O)Nc2ccc3c(c2)OCO3)c(C)o1	.	.	39*	.
Cc1c(NC(=O)C2CN(S(C)(=O)=O)C2)c(=O)n(-c2ccccc2)n1C	.	.	-12	.
CCc1ccc2nc(N(CCCN(C)C)C(=O)c3ccc(C(=O)c4ccccc4)cc3)sc2c1	7	-1	47*!	0
COc1ccccc1CCNC(=O)CSc1ccc(-c2ccc3c(c2)OCO3)nn1	.	.	67*	.
Cc1cc(/C=C2\C(=O)NC(=O)N(c3ccc(Br)cc3)C2=O)c(C)n1C	87*	2	-9	4
C=CCn1c(=O)/c(=C/c2cc(OC)c(OC)c(OC)c2)s/c1=C(/C#N)c1nc2ccccc2n1C	+	5	.	0
COCCNC(=O)NCC(O)(c1ccccc1)C1CC1 (configuration not stated)	.	.	-8	.
O=C(CCn1ccc(=O)[nH]c1=O)N1CC(c2nc(-c3cccs3)no2)C1	.	.	-8	.
CC1=CC(=C(C#N)c2nc3ccccc3s2)C=C(C)N1Cc1ccco1	605*	-7	-7	-3
O=c1oc(/C=C/c2ccc([N+](=O)[O-])s2)nc2ccccc12	183*	2	-8	-8
COc1ccc2c(c1)c1nc3ccccc3nc1n2CC(=O)OC(C)C	370*	4	-6	6
COc1ccc(NC(=S)NNc2ccc(S(=O)(=O)Nc3ccccc3C(=O)O)cc2[N+](=O)[O-])cc1	-6	10	55*	3
CCc1cc(=O)[nH]c(-n2[nH]c(-c3ccccc3)cc2=O)n1	1	4	3	-2
Cc1ccc2oc(C(=O)N(Cc3ccc(N(C)C)cc3)C3CCS(=O)(=O)C3)c(C)c2c1 (configuration not stated)	-3	2	43*	34
Cc1ccc(OCc2cc(C(=O)N3CCc4sccc4C3)no2)cc1C	-5	3	-18	54*
CC(C)C(=O)Nc1ccc(SCC(=O)N(C(C)C)C(C)C)nn1	.	.	-12	.
N#Cc1nccnc1OC1CCC(NC(=O)C2CC=CCC2)CC1 (configuration not stated)	.	.	-2	.
O=C(Nc1nc(-c2ccccn2)cs1)c1cc(F)cc(F)c1	.	.	17	.
CC(CC(=O)NCc1ccco1)=NNC(=O)Cc1cccc2ccccc12	.	.	7	.
COc1ccc(-c2cnc(S(=O)CC(=O)NCCc3ccccc3)n2C)cc1 (configuration not stated)	.	.	-3	.
CCOc1ccc(Oc2ccc(S(=O)(=O)N3CCOCC3)cc2NC(=O)C2=COCCO2)cc1	-5	.	-12	62*
O=C(Nc1ccccc1)/C(=C\c1cccs1)NC(=O)c1ccccc1	7	-1	-4	4
C=CCNC(=O)CCn1cnc2c([nH]c3ccc(F)cc32)c1=O	.	.	1	.
CN=Cc1nc(-c2ccccc2)oc1O	-6	2	8	6
O=C1/C(=C/c2ccc3c(c2)OCO3)SC(=S)N1CCC(=O)N(CCO)c1ccccc1	77*	.	.	37
SMILES	MazF activator	SARS 3CLpro inh	SSB-PriA inh	Yp Topo-I inh
CCOC(=O)C1=C(Cc2ccc(OC)cc2)C(=O)c2ccccc2C1=O	217*	6	14	2
COc1ccc(NC(=S)N/N=C2\CC(C)(C)Oc3ccc(OC)cc32)cc1	2	4	.	-3
Cc1ccc(C(=O)Nc2ccc(Br)cc2)cc1S(=O)(=O)Nc1ccccn1	125*	-3	-8	5
O=C(CSc1ccc(-c2ccccn2)nn1)Nc1nccs1	3	4	-13	-1
CSc1ccc(-c2noc(CSc3nc4cc5c(cc4c(=O)n3C3CC3)OCO5)n2)cc1	.	.	-6	.
CN(C)c1ccc(/C=C/c2nc3ccccc3s2)cc1	-205	-6	7	3
CCOc1cc(/C=C2/C(=N)N3OC(C)=CC3=NC2=O)ccc1OCCOc1ccccc1	149*	2	1	7
O=C(c1ccccc1[N+](=O)[O-])N1CCN(c2ccc(N3CCCCCC3)nn2)CC1	.	.	19	.
N#Cc1ccc(NCCc2ccccn2)c([N+](=O)[O-])c1	5	5	3	9
O=C(Nc1ccc(-c2ccc3nnc(-c4ccccn4)n3n2)cc1)c1cccc(F)c1	.	.	40*	.
NC1C2CC3CC(C2)CC1C3 (configuration not stated)	.	.	-3	.
Cc1nsc(C(=O)NCCOCCO)n1	.	.	-13	.
c1ccc(C2=Nc3c(ccc4ccccc34)C(c3ccncc3)=NN2)cc1	1	5	47*	11
C#CCn1c(=NC(=O)c2ccc(S(=O)(=O)N(C)C3CCCCC3)cc2)sc2cc(S(N)(=O)=O)ccc21	.	.	-15	.
Cc1cc(NC(=O)/C(C#N)=C/c2ccc(-c3cccc(C(F)(F)F)c3)o2)n(-c2ccccc2)n1	-7	1	-2	8
O=S(=O)(Cc1ccco1)[C@H]1CCN(S(=O)(=O)c2ccccc2Br)C1	.	.	1	.
CCOc1cc(C(C(=O)NCC2CCCO2)N(C(=O)Cn2nnc3ccccc32)c2ccc(OC)c(OC)c2)ccc1O (configuration not stated)	-8	0	2	-9
O=C(Cc1ccc(F)cc1)Nc1nc(CN2CCc3ccccc3C2)cs1	.	.	-5	.
CCS(=O)(=O)c1ccc(CC(=O)Nc2ccccc2Oc2ccccc2)cc1	.	.	-4	.
C=CCc1c(C)nc2c(-c3ccccc3)cnn2c1NCCc1ccc(OC)c(OC)c1	.	.	36*	.
O=C(O)c1cc(Cl)ccn1	.	.	68*	.
Cc1ccc(C)c(NC(=O)c2sc3nc(-c4cccs4)cc(C(F)(F)F)c3c2N)c1	.	.	-11	.
CCOc1cccc2sc(N(CCCn3ccnc3)C(=O)c3ccco3)nc12	.	.	8	.
CN1CCS/C1=C/C=C1\SC(=S)N(CC(=O)O)C1=O	-512	1	4	-6
COc1cnc(-c2ccccn2)nc1Oc1ccc(F)cc1	.	.	109*	.
SMILES	MazF activator	SARS 3CLpro inh	SSB-PriA inh	Yp Topo-I inh
CNc1sc(C(=O)c2cccs2)c(N)c1-c1nc2ccccc2s1	9	-3	53*	-20
O=C(Nc1cc(F)cc(F)c1)c1ccc(NCCc2ccccc2)c([N+](=O)[O-])c1	552*	1	-8	22
CCCN1CCCc2cc(CCNC(=O)c3cc(Cl)ccc3OC)ccc21	.	.	66*	.
CCCN1CCCc2cc(CCNS(=O)(=O)c3ccccc3Br)ccc21	.	.	+!	.
Cc1ccc(S(=O)(=O)Nc2ccc(O)c3ncccc23)cc1	7	8	46*!	3
CCCN1CCCc2cc(CCNC(=O)C(=O)NC(C)C)ccc21	.	.	22	.
COc1ccc2nc(N3CCCC3)c(C#N)cc2c1	70*	-2	-5	2
CN(C)c1ccc(/C=C/C=C/c2sc3ccccc3[n+]2C)cc1	22	-1	40*	-20
O=S(=O)(c1ccc(F)cc1)N1CCN(c2ccc(-c3ccccc3)nn2)CC1	63*	-2	-17	1
CCCCC(Sc1ccc2nnc(-c3ccccn3)n2n1)C(=O)O (configuration not stated)	.	.	94*	.
Cc1ccc(NC(=O)c2ccc(NCCc3ccccc3)c([N+](=O)[O-])c2)cc1F	50	-1	2	-8
CCCn1c(O)c(N=Nc2ccc3ccccc3n2)c2ccccc21	146*	-4	-25	14
O=[N+]([O-])c1cccc(-c2csc(=Nc3ccccc3)n2N2CCOCC2)c1	.	.	64*	.
COC(=O)Nc1nc(CC(=O)NCCC2=CCCCC2)cs1	.	.	4	.
CCCCN1C(=O)CCc2cc(NC(=O)CCc3ccc(OC)cc3)ccc21	.	.	9	.
CCCCCCCCCCCC(=O)NC(C(=O)O)C(O)c1ccccc1 (configuration not stated)	-14	10	97*	22

Bioassay records from PubChem.
